Several values for one entry are separate records, joined by “and”; a condition that tells them apart may be missing. Equal values may be shown once. Activity calls are given as the source filed them. Cut-off read from the data, not from the text of the source, unless noted: active = parasite load remaining mostly below about 12% (no sharp cut-off); inactive = mostly above about 10%.
How the values were obtained:
[1] = yeast 75Q aggregation reduction – 75Q-TubU reporter (AID 1593); conditions: Yeast 75Q polyglutamine aggregation reporter
[2] = blockers of cytochrome c efflux from mitochondria – biochemical, purified mitochondria (AID 1603); conditions: stronger effect = lower value;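 note: mouse liver mitochondria challenged with calcium chloride; signal normalized to the plate average as 100%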
[3] = polyglutamine aggregate formation blockers (AID 1604); conditions: polyglutamine-induced protein aggregation inhibition assay; stronger effect = higher value; tested at 2.5 µM
[4] = P. berghei load reduction in hepatocytes – cell-based, HepG2, luciferase luminescence, HepG2 viability, primary screen (AID 624349);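 note: 100% = mean of DMSO negative control wells on the same plate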; conditions: P. berghei liver stage in HepG2, luciferase luminescence, concentration not given here; parasite load remaining: stronger effect = lower value; viability: measured here: HepG2 viability without parasites
[5] = Wnt pathway potentiators raising nuclear beta-catenin – imaging, WNT3A-conditioned medium, mouse C2C12, NPC library, primary screen (AID 1117326; in the data active = nuclear beta-catenin stimulation mostly above about 4.2%, no sharp cut-off; inactive = mostly below about 10%); conditions: stronger effect = higher value
[6] = stimulators of insulin release from INS-1E, primary screen, cell-based, 5 mM glucose, NPC library (AID 1117329;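 active = compound raises insulin release from rat beta cells at 5 mM glucose, no numeric limit stated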); conditions: rat INS-1E insulin secretion, at 10 µM, stronger effect = higher value
[7] = growth inhibition of GSK3B-pretreated HCT116 cells – cell-based, CellTiter-Glo, 0.2 to 20 µM (AID 1117336;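 active = compounds lowering colon cancer cell viability after pretreatment blocking the GSK3B kinase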); conditions: HCT116 viability after GSK3B inhibitor, at 20 µM, stronger effect = higher value
[8] = inhibition of endothelial tube formation, primary screen, imaging, VEGF stimulated, CD31 staining, tube area, NPC library (AID 1117340;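 active = compound that reduces growth-factor-driven endothelial tube area in a mixed cell culture, no cutoff stated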); conditions: VEGF-stimulated ADSC/ECFC co-culture, at 10 µM, stronger effect = higher value
[9] = GLP1 release stimulators, primary, NCI-H716, NPC library (AID 1117341;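 active = compound raises GLP1 secretion from the human gut endocrine cells, with no numeric limit stated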); conditions: NCI-H716 cells, at 10 µM, stronger effect = higher value
[10] = HCT116 colon cancer cell growth inhibition, primary screen, CellTiter-Glo luminescence, NPC library (AID 1117342;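 active = compounds that lower survival of HCT116 colon cancer cells in the luminescence readout, no numeric limit stated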); conditions: at 20 µM (top of the series)
[11] = reduced SW480 viability measured with CellTiter-Glo, NPC library, primary (AID 1117343;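 active = compounds that lower viability of the colon cancer cells in the luminescence readout, with no numeric limit stated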); conditions: CellTiter-Glo luminescence; at 20 µM (top of the series)
[12] = NPC library primary testing for decreased DLD-1 cell viability via CellTiter-Glo (AID 1117346;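 active = compounds that lower survival of DLD-1 colon cancer cells in the luminescence readout, no cutoff given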); conditions: DLD-1 viability, CellTiter-Glo luminescence; at 20 µM (top of the series)
[13] = biological target: 6-phosphogluconate dehydrogenase, decarboxylating (Homo sapiens) (UniProt P52209); assay: inhibition of human phosphogluconate dehydrogenase – biochemical, recombinant enzyme, NADPH absorbance, primary screen (AID 1159550;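 active = at least 20% inhibition of 6-phosphogluconate dehydrogenase activity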); conditions: recombinant 6PGD, NADPH absorbance 341 nm; at 10 µM; stronger effect = higher value
[14] = EMT-state selective cytotoxicity in co-culture – imaging, PC-3E GFP, TEM4-18 mCherry, primary screen (AID 1345086;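 active = compounds killing one labelled cell type while sparing the other, by normalised counts and ratio limits, not self-fluorescent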;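 for all read-outs here: cells exposed to compound for 72 h before imaging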;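 for red/green cell ratio (normalised): normalised mesenchymal count divided by normalised epithelial count so high means epithelial killing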); conditions: PC-3E GFP / TEM4-18 mCherry co-culture, imaging cell counts, at 1 µM; for red/green cell ratio (normalised): actives lie on both sides
[15] = test system: Aerobactin synthetase IucA (Klebsiella pneumoniae hvKP1); assay: IucA enzyme inhibition, primary screen, biochemical, Spectrum library (AID 1346200; call rule not given here;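 note: 100% = wells without compound and 0% = wells lacking enzyme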); conditions: malachite green pyrophosphate, A620, at 8 µM, stronger effect = lower value
[16] = viability loss with induced miR-34 in A549 – imaging, A549 dox-inducible miR-34, nuclei and caspase counts, primary screen (AID 1347080;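 active = compounds whose cell count with miR-34 switched on is under 0.7 times the count with it off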); conditions: A549 miR-34 inducible, Hoechst nuclei count, 48 h
[17] = biological target: NAD(+) hydrolase SARM1 (Homo sapiens) (UniProt Q6SZW1); assay: blocking NAD cleavage by SARM1 SAM-TIR – cell lysate, NAD-Glo luminescence (AID 1508614;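 active = compound whose remaining NAD level is above about 45 nM, limit read from the data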;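 note: higher remaining NAD means stronger inhibition of SARM1 NADase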); conditions: SAM-TIR HEK293T lysate NADase, at 1 µM, stronger effect = higher value
[18] = biological target: Mitogen-activated protein kinase 7 (Homo sapiens) (UniProt Q13164); assay: Gal4-ERK5 driven luciferase induction – cell-based, HTS, primary screen (AID 1508626;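 active = luciferase signal above three times the same-plate solvent-only control wells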;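 note: luciferase driven by Gal4-ERK5 fusion binding five Gal4 sites before minimal TATA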); conditions: HeLa Gal4-ERK5 transactivation, 18 h, at 5 µM, stronger effect = higher value
[19] = MELAS cybrid and Rieske KO viability enhancers – cell-based, MELAS cybrids, Rieske KO mouse fibroblasts, CellTiter-Glo, primary screen (AID 1508586;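 active = mean z-score across replicates of 1.96 or higher in either the MELAS or the Rieske mutant cell line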;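 note: z relative to plate mean and SD of compound and empty wells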); conditions: low glucose
[20] = galactose survival enhancers in mitochondrial complex I cybrids – cell-based, galactose medium, ATP luminescence, primary screen (AID 1645843;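 active = z-score of at least 1.8 in each of two replicates, scored against plate mean and spread of sample wells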;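 note: positive z means more ATP and so rescue of galactose-driven cybrid death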); conditions: complex I mutant cybrid cells, 72 h, stronger effect = higher value
[21] = measured here: epithelial PC-3E GFP cell survival
[22] = measured here: mesenchymal TEM4-18 mCherry cell survival
[23] = measured here: relative caspase fold change +Dox/-Dox
[24] = measured here: total cells with miR-34 induction, stronger effect = lower value
[25] = measured here: total cells without miR-34 induction

NAD(+) hydrolase SARM1 (Homo sapiens), sequence (Q6SZW1 whole entry, looked up, the tested form may be a part): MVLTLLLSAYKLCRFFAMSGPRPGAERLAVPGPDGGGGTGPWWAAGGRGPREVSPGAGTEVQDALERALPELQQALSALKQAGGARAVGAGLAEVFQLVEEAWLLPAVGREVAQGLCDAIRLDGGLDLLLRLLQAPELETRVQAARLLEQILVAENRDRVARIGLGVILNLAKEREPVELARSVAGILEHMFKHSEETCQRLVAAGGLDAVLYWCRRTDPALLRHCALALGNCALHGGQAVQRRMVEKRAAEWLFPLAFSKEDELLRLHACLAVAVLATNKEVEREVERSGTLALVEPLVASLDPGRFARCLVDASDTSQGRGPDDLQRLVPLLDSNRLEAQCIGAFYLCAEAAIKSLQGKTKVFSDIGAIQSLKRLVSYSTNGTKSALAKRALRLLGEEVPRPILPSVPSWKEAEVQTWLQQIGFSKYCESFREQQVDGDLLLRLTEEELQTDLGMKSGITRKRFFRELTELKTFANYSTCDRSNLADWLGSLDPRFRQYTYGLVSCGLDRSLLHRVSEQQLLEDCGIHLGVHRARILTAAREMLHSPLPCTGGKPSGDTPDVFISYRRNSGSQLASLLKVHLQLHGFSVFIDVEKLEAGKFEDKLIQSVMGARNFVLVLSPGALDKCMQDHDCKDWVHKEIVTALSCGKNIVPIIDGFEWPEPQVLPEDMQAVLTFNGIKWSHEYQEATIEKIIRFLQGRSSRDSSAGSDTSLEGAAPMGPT
6-phosphogluconate dehydrogenase, decarboxylating (Homo sapiens), sequence (P52209 whole entry, looked up): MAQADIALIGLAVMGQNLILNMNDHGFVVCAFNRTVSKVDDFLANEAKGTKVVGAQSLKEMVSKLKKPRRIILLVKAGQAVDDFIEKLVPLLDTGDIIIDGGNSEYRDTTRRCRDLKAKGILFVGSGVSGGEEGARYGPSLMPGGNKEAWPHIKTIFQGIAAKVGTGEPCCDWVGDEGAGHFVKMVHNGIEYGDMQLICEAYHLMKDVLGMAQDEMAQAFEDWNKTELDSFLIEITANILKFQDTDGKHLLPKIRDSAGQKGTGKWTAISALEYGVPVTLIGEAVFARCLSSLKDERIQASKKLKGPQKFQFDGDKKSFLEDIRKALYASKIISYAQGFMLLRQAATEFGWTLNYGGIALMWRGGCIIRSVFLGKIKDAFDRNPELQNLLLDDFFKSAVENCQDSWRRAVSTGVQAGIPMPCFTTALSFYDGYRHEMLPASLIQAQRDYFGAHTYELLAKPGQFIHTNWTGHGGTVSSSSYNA
Mitogen-activated protein kinase 7 (Homo sapiens), sequence (Q13164 whole entry, looked up, the tested form may be a part): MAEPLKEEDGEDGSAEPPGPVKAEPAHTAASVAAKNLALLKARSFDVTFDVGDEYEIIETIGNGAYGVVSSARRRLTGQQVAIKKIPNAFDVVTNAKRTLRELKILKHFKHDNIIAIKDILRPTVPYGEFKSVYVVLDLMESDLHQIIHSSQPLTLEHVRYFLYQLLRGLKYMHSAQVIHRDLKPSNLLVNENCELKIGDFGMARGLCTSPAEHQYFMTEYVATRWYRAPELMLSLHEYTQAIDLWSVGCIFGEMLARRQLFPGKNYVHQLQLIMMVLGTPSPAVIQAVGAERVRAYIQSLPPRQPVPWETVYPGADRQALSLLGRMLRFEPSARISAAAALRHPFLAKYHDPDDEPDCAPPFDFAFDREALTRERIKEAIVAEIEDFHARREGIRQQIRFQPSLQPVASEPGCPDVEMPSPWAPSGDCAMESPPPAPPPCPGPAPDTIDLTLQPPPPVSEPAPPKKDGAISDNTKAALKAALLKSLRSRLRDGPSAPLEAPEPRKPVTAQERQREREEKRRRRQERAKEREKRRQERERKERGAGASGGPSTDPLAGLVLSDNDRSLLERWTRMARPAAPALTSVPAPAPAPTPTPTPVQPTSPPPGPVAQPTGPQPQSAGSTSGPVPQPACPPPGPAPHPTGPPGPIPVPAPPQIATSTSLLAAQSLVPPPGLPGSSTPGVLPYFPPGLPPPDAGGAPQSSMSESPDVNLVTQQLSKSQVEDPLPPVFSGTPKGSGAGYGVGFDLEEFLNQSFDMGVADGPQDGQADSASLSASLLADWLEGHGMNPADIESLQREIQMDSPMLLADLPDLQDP

NCCc1cc(O)c(O)cc1O
score [1]: 1.88
cytochrome c release ratio [2]: 0.92
inhibition of aggregation [3]: 55.6%
parasite load remaining [4]: 70% (inactive) and 42.8% (inactive)
viability [4]: 70% and 87.6%
nuclear beta-catenin stimulation ([5]; at 10 µM): 2.4% (inactive)
nuclear beta-catenin stimulation ([5]; stimulation, at 2 µM): 2.4%
insulin secretion stimulation [6]: 1.2% (inactive)
viability decrease [7]: -22.3% (inactive)
tube area decrease [8]: 18.6% (inactive)
GLP1 secretion stimulation [9]: -8.1% (inactive)
inhibition of viability [10]: 15.3% (inactive)
viability decrease (inhibition) [11]: 142% (active)
viability decrease (inhibition) [12]: 78.2% (active)
inhibition [13]: 13% (inactive)
red/green cell ratio (normalised) [14]: 1.14 (inactive)
normalised cell number [14, 21]: 1.02
normalised cell number [14, 22]: 1.17
activity remaining [15]: 78.8% (inactive)
fold change ([16]; stronger effect = lower value): 0.838 (inactive)
fold change [16, 23]: 0.786
cell count [16, 24]: 10500
cell count [16, 25]: 12600
remaining NAD [17]: 10 nM (inactive)
luciferase signal [18]: 156 AU (inactive)

C[C@H]1O[C@@H](O[C@H]2[C@@H](O)C[C@H](O[C@H]3[C@@H](O)C[C@H](O[C@H]4CC[C@@]5(C)[C@H](CC[C@@H]6[C@@H]5CC[C@]5(C)[C@@H](C7=CC(=O)OC7)CC[C@]65O)C4)O[C@@H]3C)O[C@@H]2C)C[C@H](O)[C@@H]1O
nuclear beta-catenin stimulation ([5]; at 10 µM): 1.3% (inactive)
nuclear beta-catenin stimulation ([5]; stimulation, at 2 µM): 1.9%
insulin secretion stimulation [6]: 0.25% (inactive)
viability decrease [7]: 84.5% (active)
tube area decrease [8]: 112% (active)
GLP1 secretion stimulation [9]: 11.6% (inactive)
inhibition of viability [10]: 61.8% (active)
viability decrease (inhibition) [11]: 75.8% (active)
viability decrease (inhibition) [12]: 84.5% (active)
inhibition [13]: -0.54% (inactive)
remaining NAD [17]: 10 nM (inactive)
luciferase signal [18]: 24 AU (inactive)

O=[N+]([O-])O[C@H]1CO[C@H]2[C@@H]1OC[C@H]2O[N+](=O)[O-]
score [1]: 1.7
cytochrome c release ratio [2]: 0.66
inhibition of aggregation [3]: 83.1%
parasite load remaining [4]: 88.7% (inactive) and 89.6% (inactive) and 73.9% (inactive)
viability [4]: 101% and 72.5% and 103%
nuclear beta-catenin stimulation ([5]; at 10 µM): 1.4% (inactive)
nuclear beta-catenin stimulation ([5]; stimulation, at 2 µM): 0.8%
insulin secretion stimulation [6]: 0.2% (inactive)
viability decrease [7]: -35.2% (inactive)
tube area decrease [8]: 2.7% (inactive)
GLP1 secretion stimulation [9]: -0.1% (inactive)
inhibition of viability [10]: -4.45% (inactive)
viability decrease (inhibition) [11]: 10.7% (inactive)
viability decrease (inhibition) [12]: -9.7% (inactive)
inhibition [13]: -5.58% (inactive)
red/green cell ratio (normalised) [14]: 1.14 (inactive)
normalised cell number [14, 21]: 1.17
normalised cell number [14, 22]: 1.33
activity remaining [15]: 86.8% (inactive)
fold change ([16]; stronger effect = lower value): 0.842 (inactive) and 0.816 (inactive)
fold change [16, 23]: 1.05 and 0.822
cell count [16, 24]: 8050 and 10900
cell count [16, 25]: 9560 and 13300
z-score ([19]; MELAS cybrid survival, CellTiter-Glo 48 h, stronger effect = higher value): -0.72 (inactive)
z-score ([19]; Rieske KO mouse fibroblast survival, CellTiter-Glo 72 h): -0.455
remaining NAD [17]: 10 nM (inactive)
luciferase signal [18]: 164 AU (inactive)

C=C(C)[C@H]1CN[C@H](C(=O)O)[C@H]1CC(=O)O
nuclear beta-catenin stimulation ([5]; at 10 µM): 0% (inactive)
nuclear beta-catenin stimulation ([5]; stimulation, at 2 µM): 1.5%
insulin secretion stimulation [6]: -1.6% (inactive)
viability decrease [7]: 3.4% (inactive)
tube area decrease [8]: -7.3% (inactive)
GLP1 secretion stimulation [9]: -2% (inactive)
inhibition of viability [10]: -16% (inactive)
viability decrease (inhibition) [11]: -0.1% (inactive)
viability decrease (inhibition) [12]: -1.8% (inactive)
inhibition [13]: 2.88% (inactive)
fold change ([16]; stronger effect = lower value): 1.1 (inactive) and 0.956 (inactive)
fold change ([16]; stronger effect = lower value, cell number ratio, induced over uninduced): 0.95 (inactive)
fold change [16, 23]: 1.24 and 0.883 and 0.751
cell count [16, 24]: 10600 and 5610 and 8280
cell count [16, 25]: 9620 and 5900 and 8660
remaining NAD [17]: 10 nM (inactive)
luciferase signal [18]: 68 AU (inactive)
z-score [20]: 0.445 (inactive) and 0.325 (inactive)

NC(=O)c1cc([N+](=O)[O-])cc([N+](=O)[O-])c1
score [1]: 1.47
cytochrome c release ratio [2]: 0.54
inhibition of aggregation [3]: 72.4%
parasite load remaining [4]: 66.1% (inactive) and 34.1% (inactive)
viability [4]: 71.7% and 90.1%
nuclear beta-catenin stimulation ([5]; at 10 µM): -1.3% (inactive)
nuclear beta-catenin stimulation ([5]; stimulation, at 2 µM): -1.6%
insulin secretion stimulation [6]: 0.7% (inactive)
viability decrease [7]: 30.5% (inactive)
tube area decrease [8]: -14.6% (inactive)
GLP1 secretion stimulation [9]: -0.8% (inactive)
inhibition of viability [10]: 37.6% (inactive)
viability decrease (inhibition) [11]: 67.6% (active)
viability decrease (inhibition) [12]: 6.7% (inactive)
inhibition [13]: 8.1% (inactive)
red/green cell ratio (normalised) [14]: 0.97 (inactive)
normalised cell number [14, 21]: 0.99
normalised cell number [14, 22]: 0.96
activity remaining [15]: 116% (inactive)
fold change ([16]; stronger effect = lower value): 0.831 (inactive)
fold change [16, 23]: 2.03
cell count [16, 24]: 10800
cell count [16, 25]: 12900
remaining NAD [17]: 10 nM (inactive)
luciferase signal [18]: 40 AU (inactive)

CC(=O)Nc1cc([As](=O)(O)O)ccc1O
score [1]: 0.97
cytochrome c release ratio [2]: 1.06
inhibition of aggregation [3]: 43.7%
parasite load remaining [4]: 96.4% (inactive) and 52.6% (inactive)
viability [4]: 66.8% and 91.1%
nuclear beta-catenin stimulation ([5]; at 10 µM): 4.8% (inactive)
nuclear beta-catenin stimulation ([5]; stimulation, at 2 µM): 0.2%
insulin secretion stimulation [6]: -0.2% (inactive)
viability decrease [7]: -42.6% (inactive)
tube area decrease [8]: -21.2% (inactive)
GLP1 secretion stimulation [9]: -0.8% (inactive)
inhibition of viability [10]: -7.73% (inactive)
viability decrease (inhibition) [11]: 16.9% (inactive)
viability decrease (inhibition) [12]: -3.7% (inactive)
inhibition [13]: 17.7% (inactive)
red/green cell ratio (normalised) [14]: 0.8 (inactive)
normalised cell number [14, 21]: 1.16
normalised cell number [14, 22]: 0.94
activity remaining [15]: 107% (inactive)
fold change ([16]; stronger effect = lower value): 0.975 (inactive)
fold change [16, 23]: 2.55
cell count [16, 24]: 12000
cell count [16, 25]: 12300
remaining NAD [17]: 10 nM (inactive)
luciferase signal [18]: 52 AU (inactive)

NC1=NC(=O)C(c2ccccc2)O1 (centres undefined)
parasite load remaining [4]: 109% (inactive)
viability [4]: 79.6%
nuclear beta-catenin stimulation ([5]; at 10 µM): 1% (inactive)
nuclear beta-catenin stimulation ([5]; stimulation, at 2 µM): 0.5%
insulin secretion stimulation [6]: -0.9% (inactive)
viability decrease [7]: -2.4% (inactive)
tube area decrease [8]: 1.1% (inactive)
GLP1 secretion stimulation [9]: 3.5% (inactive)
inhibition of viability [10]: -21.1% (inactive)
viability decrease (inhibition) [11]: 36.7% (inactive)
viability decrease (inhibition) [12]: -5.1% (inactive)
fold change ([16]; stronger effect = lower value): 0.967 (inactive)
fold change [16, 23]: 2.22
cell count [16, 24]: 9620
cell count [16, 25]: 9950
z-score [20]: 0.395 (inactive)

N#Cc1nn(-c2c(Cl)cc(C(F)(F)F)cc2Cl)c(N)c1S(=O)C(F)(F)F (centres undefined)
parasite load remaining [4]: 148% (inactive) and 35.4% (inactive)
viability [4]: 82.8% and 121%
nuclear beta-catenin stimulation ([5]; at 10 µM): 6.4% (inactive)
nuclear beta-catenin stimulation ([5]; stimulation, at 2 µM): 2.1%
insulin secretion stimulation [6]: 0.5% (inactive)
viability decrease [7]: -53.1% (inactive)
tube area decrease [8]: 9.4% (inactive)
GLP1 secretion stimulation [9]: -1.4% (inactive)
inhibition of viability [10]: 17.3% (inactive)
viability decrease (inhibition) [11]: 42.7% (inactive)
viability decrease (inhibition) [12]: 6.4% (inactive)
red/green cell ratio (normalised) [14]: 0.9 (inactive)
normalised cell number [14, 21]: 1
normalised cell number [14, 22]: 0.9
activity remaining [15]: 115% (inactive)
fold change ([16]; stronger effect = lower value): 0.962 (inactive) and 0.928 (inactive)
fold change [16, 23]: 1.07 and 3.63
cell count [16, 24]: 4080 and 11800
cell count [16, 25]: 4240 and 12700
remaining NAD [17]: 10 nM (inactive)
luciferase signal [18]: 40 AU (inactive)
